This excerpt belongs to a sample that is enriched for hits.
Algae TAG accum – inducers of TAG accumulation in Chlamydomonas, primary screen, qHTS, Chlamydomonas reinhardtii. Nile Red fluorescence, 72 h. calls only at 10 µM (by protocol). hit rate 0.84% among 44,000. AID 1159537, 2015; call rule not given here;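 also: hits raise Nile Red signal meaning more stored TAG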
The depositor's hits bear a star; i = inactive; + = active, no number.

SMILES	Algae TAG accum
CCOc1ccccc1N1CCN(Cc2ccc(OC)cc2)CC1	i
O=[N+]([O-])c1ccccc1CN1CCN(Cc2ccccc2)CC1	i
O=[N+]([O-])c1ccc(O)c(CN2CCN(Cc3ccccc3)CC2)c1	i
c1ccc(CCN2CCOCC2)cc1	i
Cc1cc(Br)ccc1NC(=O)C(Cl)(Cl)Cl	i
CSc1ccc(CN2CCCCC2c2cccnc2)cc1 (stereo not drawn)	i
O=[N+]([O-])c1ccc(O)c(CN2CCN(c3ccccc3Cl)CC2)c1	i
CCN1CCN(Cc2cccc(Br)c2)CC1	i
CCN1CCN(Cc2ccc([N+](=O)[O-])cc2)CC1	i
Cc1ccc(CN2CCN(c3ccccc3C)CC2)cc1	i
CCC(C)N1CCN(Cc2ccc([N+](=O)[O-])cc2)CC1 (stereo not drawn)	+
CCCSc1nc2ccccc2c(=O)n1-c1ccc(OC)cc1	i
COc1ccc(Cl)cc1NC(=O)C(Cl)(Cl)Cl	i
Nc1ccc(Br)cc1C(=O)c1ccccc1F	i
Cc1ccccc1N1CCN(Cc2ccc(N(C)C)cc2)CC1	i
Cc1cccc(N2CCN(Cc3ccc([N+](=O)[O-])cc3)CC2)c1C	+

Compound activity (PubChem BioAssay)
